High-throughput results from PubChem.
In the library only some 2.8% were active in any assay of this set; here they are far more common.
Platelet DG rel = modulates dense granule release in human platelets; human platelet-rich plasma, SFLLRN dense granule ATP release, luminescence; inhibition, %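 (compounds screened at 7.5 µM in platelet-rich plasma)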; 0.22% of 300,000 active; AID 1663;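 active = mean replicate score, as percent of positive control, at or above 50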
HSP90 refold inh = HSP90 refolding inhibition in rabbit reticulocyte lysate. 0.91% of 290,000 active. luciferase refolding luminescence, 3 h. inhibition, % at 5.6 µM;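 active = inhibition above the screen-wide mean plus 3 SD, computed separately per campaign, cut at about 16% in these data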;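 also: 0% = DMSO wells and 100% = 60 µM geldanamycin wells; inhibitors lower the luminescence because luciferase stays unfolded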
SENP8 block-1 = inhibitors of human SENP8 protease | Q96LD8 | purified SENP8, Z-RLRGG-aminoluciferin cleavage, luminescence | inhibition, % at 10 µM | 1.2% of 330,000 active | AID 2540; in the data active = inhibition above about 50%
SENP6 block = inhibitors of human SENP6 protease; Q9GZR1; Recombinant SENP6 catalytic domain, aminoluciferin luminescence; inhibition, % at 10 µM; 1.8% of 330,000 active;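 active = inhibition above about 50% at the single tested dose, limit read from the data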;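 also: plate controls were DMSO wells with enzyme for no effect and DMSO wells lacking enzyme for full effect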
Target sequence (Q9GZR1 628-1112 limits assumed): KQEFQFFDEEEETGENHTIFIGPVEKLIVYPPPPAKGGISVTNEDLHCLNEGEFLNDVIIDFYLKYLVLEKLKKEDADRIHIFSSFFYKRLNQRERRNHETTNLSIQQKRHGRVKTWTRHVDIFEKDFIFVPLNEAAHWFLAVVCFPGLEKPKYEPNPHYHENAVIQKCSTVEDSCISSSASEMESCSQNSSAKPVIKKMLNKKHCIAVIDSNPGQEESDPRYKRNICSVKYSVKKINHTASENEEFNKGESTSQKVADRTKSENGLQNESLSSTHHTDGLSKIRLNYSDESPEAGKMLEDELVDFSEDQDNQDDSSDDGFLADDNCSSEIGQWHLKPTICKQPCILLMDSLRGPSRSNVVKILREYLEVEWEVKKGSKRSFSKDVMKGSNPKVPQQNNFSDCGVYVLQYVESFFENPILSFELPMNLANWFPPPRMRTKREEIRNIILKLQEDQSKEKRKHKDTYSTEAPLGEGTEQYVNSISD
SENP8 block-2 = blocks human SENP8 cleavage of Nedd8 substrate; inhibition, % at 20 µM; Q96LD8; recombinant SENP8, Nedd8 substrate fluorescence; 0.64% of 360,000 active; in the data active = inhibition mostly above about 40%, no sharp cut-off; inactive = mostly below about 27%
SENP7 block = inhibitors of human SENP7 protease | Q9BQF6 | recombinant SENP7, Z-RLRGG-aminoluciferin luminescence, 40 min | inhibition, % at 5 µM | 1.5% of 330,000 active | AID 434973;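 active = inhibition above about 50% at the single test dose, limit read from the data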;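 also: plate controls were DMSO with enzyme for no effect and no enzyme buffer wells for full effect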
* = called active by the depositor; ? = inconclusive; nt = no result given.

SMILES	Platelet DG rel	HSP90 refold inh	SENP8 block-1	SENP6 block	SENP8 block-2	SENP7 block
CCC(=O)N1CCCC(C)(C(=O)Nc2nccc3ccccc23)C1 (stereo unspecified)	nt	nt	nt	nt	-35	nt
Cc1ccnc(SCC(=O)N2CCN(C(c3ccccc3)c3ccccc3)CC2)n1	2	16*	10	-17	3	2
O=C(O)c1ccccc1NS(=O)(=O)c1ccc(N/N=C/c2ccc(O)c(O)c2)c([N+](=O)[O-])c1	nt	nt	nt	nt	53*	nt
CCOC(=O)Nc1nc2ccccc2s1	0	3	12	40	15	38
CCOC(=O)N1CCC(N2C(=O)c3ccccc3C2Nc2cc(OC)c(OC)c(OC)c2)CC1 (stereo unspecified)	64*	-5	3	0	-2	-3
CCc1ccc(/C=N/NC(=O)c2nnn(-c3nonc3N)c2CN2CCOCC2)cc1	50*	4	-3	-4	2	10
C#CCCc1cocc1/C=[N+](\[O-])c1ccc(C(=O)OCC)cc1	nt	nt	-15	-12	-29	-9
CC(=NNC(=O)C(C)SC(C)C(=O)NN=C(C)c1cccnc1)c1cccnc1 (stereo unspecified)	nt	nt	nt	nt	7	nt
CC(/C=C1\SC(=O)N(CCCC(=O)O)C1=O)=C\c1ccccc1	-11	37*	nt	nt	14	nt
N#Cc1c(/N=C/c2ccc(Br)s2)sc2c1CCC2	nt	5	nt	nt	17	nt
O=C(Nc1cccc(NC(=O)c2cccs2)c1)c1ccc([N+](=O)[O-])o1	17	33*	-8	-10	23	5
C[C@@H]1CN([C@H](C)CO)C(=O)CCCn2nncc2CO[C@H]1CN(C)Cc1cccnc1	nt	nt	nt	nt	14	nt
COC1C=CC=C(C)C(=O)NC2=CC(=O)C(N)=C(CC(C)CC(OC)C(O)C(C)C=C(C)C1OC(N)=O)C2=O (stereo unspecified)	nt	nt	nt	nt	57*	nt
Cc1ccc(NCc2nnc3n2CCCCC3)cc1	-5	-1	-10	-7	-8	-7
O=C1C(Cl)=C(NC(=O)c2ccccc2)C(=O)C(Cl)=C1NC(=O)c1ccccc1	3	71*	9	-4	34	8
CN1C(=O)/C(=C\c2cc(N=Nc3ccccc3)ccc2O)SC1=S	7	1	31	32	49*	11
COC(=O)N/N=C/c1cccc(OC(=O)c2ccc3c(c2)OCO3)c1	-7	-1	7	39	20	32
O=C(N=C1c2ccccc2CN1c1ccc(F)c(Cl)c1)c1cccnc1Cl	18	1	62*	66*	nt	61*
[O-]/[N+](=C/c1ccc(F)cc1)c1ccc(Cl)cc1	57*	-2	-1	5	23	9
O=C(COC(=O)/C=C/c1cccc(C(F)(F)F)c1)NC1CCS(=O)(=O)C1 (stereo unspecified)	nt	nt	4	12	12	1
COc1ccc(/C=C2/C(=O)N(c3ccccc3)N=C2C)cc1OC	2	5	2	13	75*	30
O=C1C(SCCO)=C(SCCO)C(=O)c2ccccc21	nt	nt	89*	89*	-73	56*
COc1ccc(CNC(=O)[C@H](Cc2ccccc2)NC(=O)C2CCNCC2)cc1	10	0	3	-5	7	-8
Cc1cc(C)n(-c2cc(N3CCN(S(=O)(=O)c4ccc5ccccc5c4)CC3)ccc2[N+](=O)[O-])n1	-35	8	-1	-1	30	2
CN(C)c1ccc(C=c2c3cc([N+](=O)[O-])ccc3n3c2cc(-c2ccccc2)[n+]3C)cc1	nt	nt	nt	nt	51*	nt
SMILES	Platelet DG rel	HSP90 refold inh	SENP8 block-1	SENP6 block	SENP8 block-2	SENP7 block
COc1ccc(Cl)cc1N=Cc1c(O)cc(C)oc1=O	1	-1	2	-17	-43	3
Cc1ccc(C2=NS(=O)(=O)N(C)C(C(=O)NCc3ccccc3)=C2)cc1	-11	1	9	3	-49	-2
CC(=O)NC(c1ccccc1)c1cc([N+](=O)[O-])c2cccnc2c1O (stereo unspecified)	3	6	5	9	52*	7
COCOc1ccc(/C=C2/Oc3cc(OCOC)cc(OCOC)c3C2=O)c(OCOC)c1	-1	nt	4	-13	-233	-7
COC(=O)/C=C1\S/C(=N/N=C/c2ccc(Cl)cc2)NC1=O	?	-6	0	-1	43*	19
CN(CC(=O)Nc1ccccc1Br)C(=O)C(Cc1ccccc1)NC(=O)c1ccccc1 (stereo unspecified)	59*	-1	-11	-20	-3	7
Cc1ccc(C(=O)N2CCN(C34CC5CC(CC(C5)C3)C4)CC2)o1	-26	0	-10	-7	11	11
CCOC(=O)c1csc(NC(=O)c2cc(=O)c3ccccc3o2)n1	-1	9	3	6	3	2
COC(=O)C(Cc1ccccc1)NC(=O)CNC(=O)c1ccccc1OC (stereo unspecified)	-17	9	-3	-9	5	0
CC(C)COc1ccc(C(=O)Nc2ccc(NC(=O)c3ccco3)c(Cl)c2)cc1	50*	7	-3	-12	17	-6
O=c1[nH]c2ccc(S(=O)(=O)Nc3ccc(Cl)cc3)cc2[nH]1	-1	-3	0	7	29	-7
CCCCNC(=O)C(NC(=O)c1cccc(C(F)(F)F)c1)C(=O)c1ccccc1 (stereo unspecified)	nt	nt	nt	nt	30	nt
O=C(CNC(=O)c1ccccc1)Nc1ccsc1C(=O)O	-1	0	0	-7	2	2
CC1=NN(c2ccc(C)cc2C)C(=O)C1C(c1ccccc1)C1C(=O)N(c2ccc(C)cc2C)N=C1C (stereo unspecified)	4	8	5	10	92*	15
CC(=O)c1ccc(NC(=O)c2ccn[nH]2)cc1	50*	4	-3	20	14	15
Cc1cc(C(=O)Nc2c(F)cc(F)cc2Br)n(-c2ccccc2)n1	-3	0	-11	-20	4	-9
COc1ccc(C2=NC(c3ccccc3)CO2)cc1 (stereo unspecified)	3	16*	63*	70*	nt	50*
C#CCN1C(=O)S/C(=C/C=C/c2ccc(N(C)C)cc2)C1=O	nt	21*	nt	nt	32	nt
CN(C)S(=O)(=O)c1ccc(C(=O)Nc2nnc(SCC(=O)N3CCOCC3)s2)cc1	nt	nt	nt	nt	7	nt
COc1ccc(C(=O)NCCn2cc(SCC(=O)NCc3ccco3)c3ccccc32)cc1	2	59*	-4	-16	6	-12
O=C1C(Cl)=C(NCCCO)C(=O)c2ccccc21	13	7	28	41	83*	41
Cc1ccc(S(=O)(=O)Cn2nnnc2C(C(C)C)N2CCc3ccccc3C2)cc1 (stereo unspecified)	7	4	1	29	64*	10
CN(C)c1cc(Nc2ccc(O)cc2)c([N+](=O)[O-])c2nonc12	-3	-5	-7	-5	39	-1
